This is an account of results in publication PMC7862700, “An all-to-all approach to the identification of sequence-specific readers for epigenetic DNA modifications on cytosine”.

What all share (assay): DAPPL (digital affinity profiling via proximity ligation, sequencing); 10 mM Tris-HCl pH 7.5, 50 mM NaCl, 1 mM DTT, 4% glycerol, room temperature, 30 min; GST-TFs on glutathione beads, 16-mer random dsDNA library, 0.1% formaldehyde crosslink after washing; high values mean tight binding
The target in experiment [1] is T1, FEV (Homo sapiens, UniProt Q99581 1-238).
T1 sequence: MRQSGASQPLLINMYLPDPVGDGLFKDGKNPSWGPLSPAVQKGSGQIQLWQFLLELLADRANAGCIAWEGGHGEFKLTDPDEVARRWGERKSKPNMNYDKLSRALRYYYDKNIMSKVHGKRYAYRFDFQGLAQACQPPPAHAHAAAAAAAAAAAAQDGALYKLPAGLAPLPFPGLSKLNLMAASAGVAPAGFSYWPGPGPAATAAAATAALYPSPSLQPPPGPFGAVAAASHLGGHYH
The conditions noted are these: protein: recombinant; tags: N-terminal GST; dsDNA, one strand shown. Put shortly:
(§1)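 Yeast served to express human transcription factors as GST fusions, which were then captured on glutathione beads and labelled with DNA barcodes. Pooled with a tag-only sample, they were incubated with 200 nmole of a 16-mer random double-stranded DNA library for 30 min at room temperature in Tris/NaCl/DTT/glycerol buffer, washed, crosslinked with 0.1% formaldehyde, ligated by proximity, amplified by PCR and sequenced. Dividing each hexamer's read frequency for a factor by its frequency for the tag-only sample gives the binding signal.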

Experiment [2] has as its target ETV5 (Homo sapiens, UniProt P41161 1-510). The conditions noted are these: protein: recombinant; tags: N-terminal GST; dsDNA, one strand shown. Summed up:
as §1

Experiment [3] deals with HSF1 (Homo sapiens, UniProt Q00613 1-529). The conditions noted are these: protein: recombinant; tags: N-terminal GST; chain copies: 3; dsDNA, one strand shown. Summed up:
as §1

Experiment [4] deals with T2, SPIC (Homo sapiens, UniProt Q8N5J4 1-248).
T2 sequence: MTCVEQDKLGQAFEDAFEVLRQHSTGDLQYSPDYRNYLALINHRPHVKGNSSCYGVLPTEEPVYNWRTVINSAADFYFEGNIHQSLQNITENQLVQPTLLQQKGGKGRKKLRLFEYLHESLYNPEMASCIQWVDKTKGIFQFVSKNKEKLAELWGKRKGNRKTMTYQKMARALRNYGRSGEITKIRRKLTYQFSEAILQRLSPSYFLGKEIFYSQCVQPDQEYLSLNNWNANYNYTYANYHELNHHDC
The settings on record: protein: recombinant; tags: N-terminal GST; dsDNA, one strand shown. Summed up:
as §1

In experiment [5] the target is ELF4 (Homo sapiens, UniProt Q99607 1-663). The conditions noted are these: protein: recombinant; tags: N-terminal GST; dsDNA, one strand shown. Summed up:
as §1

For experiment [6], the target named is T3, ELK4 (Homo sapiens, UniProt P28324-2 1-405).
T3 sequence: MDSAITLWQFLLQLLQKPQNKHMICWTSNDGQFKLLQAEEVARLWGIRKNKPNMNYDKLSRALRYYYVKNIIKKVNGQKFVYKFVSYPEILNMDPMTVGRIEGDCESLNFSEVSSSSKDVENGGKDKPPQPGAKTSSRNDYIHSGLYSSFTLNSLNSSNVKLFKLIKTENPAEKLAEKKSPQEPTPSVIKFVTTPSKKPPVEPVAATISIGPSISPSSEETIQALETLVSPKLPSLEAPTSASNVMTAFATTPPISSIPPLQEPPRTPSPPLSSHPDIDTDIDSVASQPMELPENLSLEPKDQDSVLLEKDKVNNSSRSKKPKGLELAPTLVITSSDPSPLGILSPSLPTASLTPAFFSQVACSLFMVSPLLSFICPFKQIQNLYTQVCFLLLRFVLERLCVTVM
The conditions noted are these: protein: recombinant; tags: N-terminal GST; dsDNA, one strand shown. Put shortly: as §1

Experiment [7] addresses T4, ETV2 (Homo sapiens, UniProt O00321 1-342).
T4 sequence: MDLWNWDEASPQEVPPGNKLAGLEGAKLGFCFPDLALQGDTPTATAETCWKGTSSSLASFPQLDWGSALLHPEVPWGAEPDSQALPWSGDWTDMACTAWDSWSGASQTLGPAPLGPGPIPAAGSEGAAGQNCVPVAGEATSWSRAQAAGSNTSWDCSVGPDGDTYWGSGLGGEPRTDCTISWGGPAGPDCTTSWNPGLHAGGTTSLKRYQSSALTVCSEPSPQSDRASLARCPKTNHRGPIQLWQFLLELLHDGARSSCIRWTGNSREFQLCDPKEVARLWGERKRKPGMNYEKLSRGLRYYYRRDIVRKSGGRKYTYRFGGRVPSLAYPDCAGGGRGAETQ
The conditions noted are these: protein: recombinant; tags: N-terminal GST; dsDNA, one strand shown. Summed up:
as §1

The target of experiment [8] is T5, ELF3 (Homo sapiens, UniProt P78545 1-371).
T5 sequence: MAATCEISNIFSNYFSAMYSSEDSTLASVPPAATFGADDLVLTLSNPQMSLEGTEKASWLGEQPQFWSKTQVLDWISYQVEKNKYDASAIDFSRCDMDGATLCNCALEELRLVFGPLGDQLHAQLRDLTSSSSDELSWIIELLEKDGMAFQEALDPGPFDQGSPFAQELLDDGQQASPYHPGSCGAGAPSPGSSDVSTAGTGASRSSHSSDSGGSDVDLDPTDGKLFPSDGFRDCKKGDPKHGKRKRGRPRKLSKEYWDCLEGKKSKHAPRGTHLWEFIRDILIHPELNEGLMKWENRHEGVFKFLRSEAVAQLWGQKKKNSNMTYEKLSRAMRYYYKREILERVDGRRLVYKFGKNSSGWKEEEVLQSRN
The conditions noted are these: protein: recombinant; tags: N-terminal GST; dsDNA, one strand shown. Summed up: as §1

For experiment [9], the target named is CRX (Homo sapiens, UniProt O43186 1-299). The settings on record: protein: recombinant; tags: N-terminal GST; dsDNA, one strand shown. Put shortly:
as §1

The target in experiment [10] is ETV1 (Homo sapiens, UniProt P50549 1-477). The settings on record: protein: recombinant; tags: N-terminal GST; dsDNA, one strand shown. Summed up:
as §1

Experiment [11] concerns the target T6, ERF (Homo sapiens, UniProt P50548 1-548).
T6 sequence: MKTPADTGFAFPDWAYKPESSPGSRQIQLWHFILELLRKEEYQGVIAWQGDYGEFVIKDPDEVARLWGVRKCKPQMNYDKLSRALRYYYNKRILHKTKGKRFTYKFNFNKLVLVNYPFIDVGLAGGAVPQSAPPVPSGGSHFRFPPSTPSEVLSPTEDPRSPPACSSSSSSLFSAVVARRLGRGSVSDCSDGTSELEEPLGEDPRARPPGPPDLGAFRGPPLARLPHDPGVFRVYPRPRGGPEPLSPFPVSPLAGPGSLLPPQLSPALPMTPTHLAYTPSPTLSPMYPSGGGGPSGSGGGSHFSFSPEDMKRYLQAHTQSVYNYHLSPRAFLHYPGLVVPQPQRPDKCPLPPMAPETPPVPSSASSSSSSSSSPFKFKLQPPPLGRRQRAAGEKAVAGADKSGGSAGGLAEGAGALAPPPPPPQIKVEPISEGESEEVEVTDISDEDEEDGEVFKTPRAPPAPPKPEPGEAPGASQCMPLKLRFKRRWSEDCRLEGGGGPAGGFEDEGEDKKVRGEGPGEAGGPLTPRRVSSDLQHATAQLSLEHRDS
The conditions noted are these: protein: recombinant; tags: N-terminal GST; dsDNA, one strand shown. Put shortly:
as §1

Experiment [12] addresses T7, ETV3L (Homo sapiens, UniProt Q6ZN32 1-361).
T7 sequence: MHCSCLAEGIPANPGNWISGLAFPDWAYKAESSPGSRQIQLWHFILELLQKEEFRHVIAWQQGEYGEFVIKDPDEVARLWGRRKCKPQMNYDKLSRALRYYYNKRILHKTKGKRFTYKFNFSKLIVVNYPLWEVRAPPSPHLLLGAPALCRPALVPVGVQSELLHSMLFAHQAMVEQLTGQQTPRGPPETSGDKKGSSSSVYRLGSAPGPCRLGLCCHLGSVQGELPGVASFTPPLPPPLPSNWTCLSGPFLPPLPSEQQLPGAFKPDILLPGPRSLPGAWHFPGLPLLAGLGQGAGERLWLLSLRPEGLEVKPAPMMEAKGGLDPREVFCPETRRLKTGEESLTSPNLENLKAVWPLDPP
The settings on record: protein: recombinant; tags: N-terminal GST; dsDNA, one strand shown. Summed up:
as §1

The target in experiment [13] is T8, ETS2 (Homo sapiens, UniProt P15036 1-469).
T8 sequence: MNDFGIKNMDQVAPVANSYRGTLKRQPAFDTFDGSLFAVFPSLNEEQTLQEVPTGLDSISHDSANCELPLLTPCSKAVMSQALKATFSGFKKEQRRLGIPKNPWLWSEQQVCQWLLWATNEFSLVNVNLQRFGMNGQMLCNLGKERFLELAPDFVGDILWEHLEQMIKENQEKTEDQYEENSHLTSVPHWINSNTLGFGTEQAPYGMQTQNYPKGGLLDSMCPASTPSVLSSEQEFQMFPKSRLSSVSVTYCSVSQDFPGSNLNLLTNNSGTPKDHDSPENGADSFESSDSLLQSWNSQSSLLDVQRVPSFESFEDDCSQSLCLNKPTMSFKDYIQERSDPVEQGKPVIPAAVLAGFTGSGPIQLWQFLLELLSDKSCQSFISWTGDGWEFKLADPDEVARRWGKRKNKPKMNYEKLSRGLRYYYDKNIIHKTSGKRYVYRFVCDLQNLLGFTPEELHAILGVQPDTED
The settings on record: protein: recombinant; tags: N-terminal GST; dsDNA, one strand shown. Summed up: as §1

For experiment [14], the target named is T9, SPDEF (Homo sapiens, UniProt O95238 1-335).
T9 sequence: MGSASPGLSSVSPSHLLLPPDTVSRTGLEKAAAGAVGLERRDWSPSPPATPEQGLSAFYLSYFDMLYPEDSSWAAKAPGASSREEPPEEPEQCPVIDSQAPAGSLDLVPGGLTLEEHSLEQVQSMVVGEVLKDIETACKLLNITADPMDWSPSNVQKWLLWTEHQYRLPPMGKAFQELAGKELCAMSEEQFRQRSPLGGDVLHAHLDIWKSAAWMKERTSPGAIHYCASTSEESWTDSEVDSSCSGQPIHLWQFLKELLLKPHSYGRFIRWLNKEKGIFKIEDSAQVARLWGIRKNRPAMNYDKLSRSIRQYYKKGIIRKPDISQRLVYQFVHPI
The settings on record: protein: recombinant; tags: N-terminal GST; dsDNA, one strand shown. Summed up: as §1

Experiment [15] addresses T10, ETV7 (Homo sapiens, UniProt Q9Y603 1-341).
T10 sequence: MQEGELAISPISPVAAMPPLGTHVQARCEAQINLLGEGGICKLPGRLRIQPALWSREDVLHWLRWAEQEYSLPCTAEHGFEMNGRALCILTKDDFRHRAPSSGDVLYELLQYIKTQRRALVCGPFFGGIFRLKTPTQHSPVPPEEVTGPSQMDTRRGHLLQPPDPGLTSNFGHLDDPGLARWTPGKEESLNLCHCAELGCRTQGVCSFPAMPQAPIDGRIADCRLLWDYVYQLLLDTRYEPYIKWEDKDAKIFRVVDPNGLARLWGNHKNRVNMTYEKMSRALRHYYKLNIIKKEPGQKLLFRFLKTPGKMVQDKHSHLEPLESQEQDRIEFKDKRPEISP
The conditions noted are these: protein: recombinant; tags: N-terminal GST; dsDNA, one strand shown. Summed up: as §1

Experiment [16] deals with T11, ELF5 (Homo sapiens, UniProt Q9UKW6-2 1-255).
T11 sequence: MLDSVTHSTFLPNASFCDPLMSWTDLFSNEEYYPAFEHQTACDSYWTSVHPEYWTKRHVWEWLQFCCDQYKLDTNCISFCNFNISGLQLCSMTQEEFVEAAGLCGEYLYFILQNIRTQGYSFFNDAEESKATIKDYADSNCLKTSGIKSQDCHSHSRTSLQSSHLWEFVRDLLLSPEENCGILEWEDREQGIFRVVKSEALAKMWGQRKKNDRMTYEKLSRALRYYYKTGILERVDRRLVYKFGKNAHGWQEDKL
The settings on record: protein: recombinant; tags: N-terminal GST; dsDNA, one strand shown. Put shortly:
as §1

For experiment [17], the target named is T12, ETV3 (Homo sapiens, UniProt P41162-2 1-143).
T12 sequence: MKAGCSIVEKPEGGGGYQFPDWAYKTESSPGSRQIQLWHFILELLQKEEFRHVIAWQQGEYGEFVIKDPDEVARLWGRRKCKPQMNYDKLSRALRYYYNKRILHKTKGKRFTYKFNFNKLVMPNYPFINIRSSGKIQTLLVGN
The conditions noted are these: protein: recombinant; tags: N-terminal GST; dsDNA, one strand shown. Summed up:
as §1

Experiment [18] has as its target ETV6 (Homo sapiens, UniProt P41212 1-452). The conditions noted are these: protein: recombinant; tags: N-terminal GST; dsDNA, one strand shown. Put shortly: as §1

Sequence of CRX (O43186 whole entry): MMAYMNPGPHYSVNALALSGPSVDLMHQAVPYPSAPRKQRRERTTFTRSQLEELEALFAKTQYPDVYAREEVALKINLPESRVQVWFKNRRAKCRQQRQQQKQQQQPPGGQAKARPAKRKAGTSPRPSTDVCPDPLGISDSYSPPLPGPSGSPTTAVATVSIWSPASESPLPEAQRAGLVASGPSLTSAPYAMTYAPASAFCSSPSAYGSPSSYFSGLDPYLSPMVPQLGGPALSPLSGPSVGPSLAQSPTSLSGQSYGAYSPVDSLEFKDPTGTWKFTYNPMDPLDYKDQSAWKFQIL
Sequence of ETV6 (P41212 whole entry): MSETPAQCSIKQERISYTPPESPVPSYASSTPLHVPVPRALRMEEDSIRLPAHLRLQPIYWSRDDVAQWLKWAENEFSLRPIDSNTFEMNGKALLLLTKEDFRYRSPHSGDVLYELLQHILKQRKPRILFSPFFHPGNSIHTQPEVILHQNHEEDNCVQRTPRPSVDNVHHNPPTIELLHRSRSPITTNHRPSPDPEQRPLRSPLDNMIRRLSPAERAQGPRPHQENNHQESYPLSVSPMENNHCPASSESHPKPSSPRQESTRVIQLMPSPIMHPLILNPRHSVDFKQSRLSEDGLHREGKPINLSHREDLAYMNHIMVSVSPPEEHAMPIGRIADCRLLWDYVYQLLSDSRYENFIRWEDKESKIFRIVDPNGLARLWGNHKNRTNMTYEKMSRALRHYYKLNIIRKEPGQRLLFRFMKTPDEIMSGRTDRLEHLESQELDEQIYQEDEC
Sequence of ETV1 (P50549 whole entry): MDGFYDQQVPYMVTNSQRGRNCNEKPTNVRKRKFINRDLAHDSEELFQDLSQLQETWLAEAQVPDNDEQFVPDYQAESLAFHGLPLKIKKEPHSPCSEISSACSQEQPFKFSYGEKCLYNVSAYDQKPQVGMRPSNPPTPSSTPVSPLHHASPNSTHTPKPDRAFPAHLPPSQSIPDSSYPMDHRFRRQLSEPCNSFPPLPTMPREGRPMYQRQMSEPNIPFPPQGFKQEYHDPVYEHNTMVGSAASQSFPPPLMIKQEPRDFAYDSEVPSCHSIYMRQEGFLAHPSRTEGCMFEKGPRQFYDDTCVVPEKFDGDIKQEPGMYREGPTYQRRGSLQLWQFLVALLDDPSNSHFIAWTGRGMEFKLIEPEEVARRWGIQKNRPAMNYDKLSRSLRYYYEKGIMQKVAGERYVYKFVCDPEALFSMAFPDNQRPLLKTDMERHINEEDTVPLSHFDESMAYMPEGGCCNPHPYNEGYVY
Sequence of ELF4 (Q99607 whole entry): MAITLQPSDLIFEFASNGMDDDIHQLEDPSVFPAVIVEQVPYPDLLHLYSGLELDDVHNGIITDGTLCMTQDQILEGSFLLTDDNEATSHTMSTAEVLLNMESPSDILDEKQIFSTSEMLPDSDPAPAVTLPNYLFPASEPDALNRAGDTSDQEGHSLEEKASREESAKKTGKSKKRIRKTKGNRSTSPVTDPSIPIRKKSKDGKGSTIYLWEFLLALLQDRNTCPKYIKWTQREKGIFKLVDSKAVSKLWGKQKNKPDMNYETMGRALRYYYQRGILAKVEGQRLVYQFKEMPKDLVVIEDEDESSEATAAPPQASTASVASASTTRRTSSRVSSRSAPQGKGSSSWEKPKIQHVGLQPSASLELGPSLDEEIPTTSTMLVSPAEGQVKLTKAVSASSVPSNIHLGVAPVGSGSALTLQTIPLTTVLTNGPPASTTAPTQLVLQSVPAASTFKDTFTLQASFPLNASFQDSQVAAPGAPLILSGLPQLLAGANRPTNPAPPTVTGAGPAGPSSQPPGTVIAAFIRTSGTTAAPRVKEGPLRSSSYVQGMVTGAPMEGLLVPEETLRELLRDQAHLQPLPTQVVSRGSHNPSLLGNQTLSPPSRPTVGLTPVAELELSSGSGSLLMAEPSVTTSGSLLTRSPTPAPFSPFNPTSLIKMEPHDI
Sequence of HSF1 (Q00613 whole entry): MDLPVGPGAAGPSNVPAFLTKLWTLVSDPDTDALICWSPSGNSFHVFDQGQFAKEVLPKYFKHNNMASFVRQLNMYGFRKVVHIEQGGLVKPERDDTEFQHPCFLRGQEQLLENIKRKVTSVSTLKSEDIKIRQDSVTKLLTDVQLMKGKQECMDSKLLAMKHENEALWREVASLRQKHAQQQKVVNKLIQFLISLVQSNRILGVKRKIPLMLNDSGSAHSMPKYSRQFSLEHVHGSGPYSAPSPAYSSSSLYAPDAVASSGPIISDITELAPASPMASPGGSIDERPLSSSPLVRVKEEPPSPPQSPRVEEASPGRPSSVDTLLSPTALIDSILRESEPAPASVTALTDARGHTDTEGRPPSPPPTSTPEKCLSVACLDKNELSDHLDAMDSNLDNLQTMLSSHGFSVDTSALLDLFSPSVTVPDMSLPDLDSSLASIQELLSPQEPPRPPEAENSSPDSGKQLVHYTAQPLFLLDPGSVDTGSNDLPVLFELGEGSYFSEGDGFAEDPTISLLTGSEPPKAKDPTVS
Sequence of ETV5 (P41161 whole entry): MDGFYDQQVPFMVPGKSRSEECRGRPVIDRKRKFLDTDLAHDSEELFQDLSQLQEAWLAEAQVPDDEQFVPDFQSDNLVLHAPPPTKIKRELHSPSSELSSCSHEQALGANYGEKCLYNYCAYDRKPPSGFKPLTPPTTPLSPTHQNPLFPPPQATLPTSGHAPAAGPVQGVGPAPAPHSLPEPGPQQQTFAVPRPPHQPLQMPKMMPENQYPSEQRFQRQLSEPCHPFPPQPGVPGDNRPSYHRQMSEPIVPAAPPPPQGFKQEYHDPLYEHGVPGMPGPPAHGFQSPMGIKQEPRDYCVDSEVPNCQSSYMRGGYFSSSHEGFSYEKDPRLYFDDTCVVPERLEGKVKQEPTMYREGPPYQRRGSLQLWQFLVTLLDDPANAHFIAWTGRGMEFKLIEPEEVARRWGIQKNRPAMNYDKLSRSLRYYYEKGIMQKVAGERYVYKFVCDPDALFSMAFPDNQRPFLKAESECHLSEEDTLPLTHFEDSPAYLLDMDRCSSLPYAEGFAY

Take CTTTTT: the binding signal in experiment [1] is 1.35 fold enrichment (6-mer frequency, TF over GST control); in experiment [2], 1.28 fold enrichment (6-mer frequency, TF over GST control); in experiment [3] it was 1.23 fold enrichment (6-mer frequency, TF over GST control); in experiment [4], 1.34 fold enrichment (6-mer frequency, TF over GST control); in experiment [5], 1.43 fold enrichment (6-mer frequency, TF over GST control); in experiment [6], 1.24 fold enrichment (6-mer frequency, TF over GST control). Further, the binding signal in experiment [7] is 1.28 fold enrichment (6-mer frequency, TF over GST control); in experiment [8], 1.58 fold enrichment (6-mer frequency, TF over GST control); in experiment [9], 1.25 fold enrichment (6-mer frequency, TF over GST control); in [10], 1.32 fold enrichment (6-mer frequency, TF over GST control); in experiment [11], 1.31 fold enrichment (6-mer frequency, TF over GST control); in experiment [12], 1.35 fold enrichment (6-mer frequency, TF over GST control). Moreover, the binding signal was 1.31 fold enrichment (6-mer frequency, TF over GST control) in [13]; 1.32 fold enrichment (6-mer frequency, TF over GST control) in experiment [14]; 1.37 fold enrichment (6-mer frequency, TF over GST control) in experiment [15]; 1.31 fold enrichment (6-mer frequency, TF over GST control) in [16]; 1.24 fold enrichment (6-mer frequency, TF over GST control) in experiment [17]; 1.3 fold enrichment (6-mer frequency, TF over GST control) in experiment [18].
